The values below come from PubChem BioAssay (Tox21).

Molecules are shown by their SMILES. Values without a mark were called inactive. Records with an inconclusive call do not appear. Activity calls are given as the source filed them. Unless noted, calls come from the whole dose curve; as a rule, active = well fitted curve in the direction sought with a large enough effect in the repeat runs; inconclusive = weak or mixed curves; inactive = no such curve, though single readings can be large; an effect the other way counts as inactive or inconclusive.

A short description of assay [1]: qHTS assay to identify small molecule agonists of the hypoxia (HIF-1) signaling pathway - cell viability counter screen (AID 1224844; calls by dose curve; note: nearly all actives have a fitted effect of over 50% in size). The essentials: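 Same wells as the HIF-1 reporter screen; ME-180 cells carrying HRE-bla, 17 hr treatment at 37C; CellTiter-Glo luminescence read after 30 min at room temperature.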
(qHTS replaces the single test concentration by a dilution series.)

The nature of assay [2]: qHTS assay to identify small molecule agonists of H2AX (AID 1224845; active = well fitted activation curve with a large enough effect in the signal ratio in the repeat runs, not every such curve was filed as active; the % refers to the signal ratio). The gist of the method: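 Wild-type CHO-K1 cells plated overnight, then exposed 3 hr at 37C to compounds at 15 concentrations (0.76% DMSO). Lysed, then HTRF anti-pH2AX(S139)-cryptate/anti-H2AX-d2 detection after 24 hr at room temperature; emissions 665 and 620 nm.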
Assay [3] is described as follows: qHTS assay to identify small molecule agonists of the hypoxia (HIF-1) signaling pathway (AID 1224846; active = well fitted activation curve with a large enough effect in the signal ratio in the repeat runs, not every such curve was filed as active; the % refers to the signal ratio). The essentials:
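In ME-180 cells bearing an HRE-bla construct, 17 h treatment with DMSO-dissolved compounds at 37C was followed by CCF4-AM loading to quantify reporter induction.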

Assay [4] in a line: qHTS assay to identify small molecule agonists of H2AX - cell viability counter screen (AID 1224847; calls by dose curve; note: top concentration of the series differs between compounds; nearly all actives have a fitted effect of over 30% in size). The essentials:
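Cells plated first: CHO-K1, 1000 per well in 10% FBS medium, incubated overnight at 37C. Then 15-point compound titration added (final DMSO 0.76%) for 3 hr. Finally CellTiter-Glo added and luminescence read.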

Assay [5] is described as follows: qHTS RealTime-Glo MT Cell Viability Assay in HepG2 cells - 24 hour (AID 1224867). Note: nearly all actives have a fitted effect of over 50% in size. The gist of the method: (§1)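 qHTS, HepG2, 600 cells/well, RealTime-Glo (NanoLuc + prosubstrate) added with cells; 5 h preincubation; DMSO compound addition; 37 C; luminescence at 0/8/16/24/32/40 h.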
A short description of assay [6]: qHTS RealTime-Glo MT Cell Viability Assay in HEK293 cells - 32 hour (AID 1224868). Note: top concentration of the series differs between compounds; nearly all actives have a fitted effect of over 50% in size. The essentials: (§2)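 Assay medium contained NanoLuc luciferase plus cell-permeant prosubstrate, added with HEK293 cells at 600 cells/well. After 5 h at 37 C/5% CO2 compounds were added; plates stayed at 37 C for 40 h with serial luminescence reads.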
The nature of assay [7]: A CellTox Green Cytotoxicity Assay to monitor cytotoxicity in HEK293 cells - 0 hour (AID 1224869). Note: nearly all actives have a fitted effect of over 50% in size. The gist of the method: (§3)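 Homogeneous no-lysis format: HEK293 cell suspension mixed with CellTox Green reagent, seeded, incubated 5 h at 37 C/5% CO2, then dosed by pintool with compound in DMSO.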
The nature of assay [8]: qHTS RealTime-Glo MT Cell Viability Assay in HepG2 cells - 40 hour (AID 1224870). Note: nearly all actives have a fitted effect of over 50% in size. The essentials: (§4)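 HepG2 cells mixed with RealTime-Glo MT reagents (NanoLuc plus cell-permeant prosubstrate) were seeded at 600 cells/well, incubated 5 h at 37 C/5% CO2, then pinned with compounds in DMSO; nonlytic luminescence tracked viability during 40 h treatment.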
A short description of assay [9]: qHTS RealTime-Glo MT Cell Viability Assay in HEK293 cells - 16 hour (AID 1224872). The gist of the method: as §2
Assay [10] can be described thus: qHTS RealTime-Glo MT Cell Viability Assay in HepG2 cells - 8 hour (AID 1224873). Note: nearly all actives have a fitted effect of over 55% in size. The gist of the method: as §4
A short description of assay [11]: qHTS RealTime-Glo MT Cell Viability Assay in HEK293 cells - 40 hour (AID 1224874). Note: nearly all actives have a fitted effect of over 50% in size. To be noted: RealTime-Glo luminescence; max response: active compounds read low. The gist of the method:
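Measured as luminescence from the same continuously cultured HEK293 wells at successive time points (0, 8, 16, 24, 32, 40 h) after compound addition. Reagent present from seeding; dosing at 5 h; incubation 37 C.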

The nature of assay [12]: A CellTox Green Cytotoxicity Assay to monitor cytotoxicity in HEK293 cells - 24 hour (AID 1224875). Note: nearly all actives have a fitted effect of over 45% in size. The gist of the method:
as §3

Assay [13] can be described thus: A CellTox Green Cytotoxicity Assay to monitor cytotoxicity in HepG2 cells - 16 hour (AID 1224876). Note: nearly all actives have a fitted effect of over 45% in size. The essentials: (§5)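 Fluorescent DNA-binding dye, 600 HepG2 cells/well, 5 h preincubation then compound in DMSO; same plates read at 0–40 h, 37 C.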
A short description of assay [14]: qHTS RealTime-Glo MT Cell Viability Assay in HepG2 cells - 32 hour (AID 1224877). Note: nearly all actives have a fitted effect of over 55% in size. The gist of the method:
as §1

A short description of assay [15]: A CellTox Green Cytotoxicity Assay to monitor cytotoxicity in HepG2 cells - 24 hour (AID 1224878). Note: nearly all actives have a fitted effect of over 45% in size. The essentials: as §5
The nature of assay [16]: A CellTox Green Cytotoxicity Assay to monitor cytotoxicity in HepG2 cells - 40 hour (AID 1224879). Note: nearly all actives have a fitted effect of over 40% in size. The gist of the method: as §5
For assay [17], the target named is Thyrotropin receptor (Homo sapiens) (UniProt P16473). Put plainly: qHTS assay to identify small molecule agonists of the thyroid stimulating hormone receptor (TSHR) signaling pathway (AID 1224843; calls by dose curve; note: nearly all actives have a fitted effect of over 45% in size). The essentials:
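Using 15 concentrations per compound in triplicate, cAMP production was monitored in TSHR-HEK293 cells after 30 min compound incubation at RT; HTRF reagents followed, with fluorescence intensity recorded after 1 h.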

Assay [18] is described as follows: qHTS assay to identify small molecule antagonists of the estrogen related receptor (ERR) signaling pathway from Tox21 library (AID 1224848). Note: nearly all actives have a fitted effect of over 50% in size. Note: potency is the fitted concentration of half-maximal effect. The gist of the method: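 Tox21 10K compounds in DMSO tested for ERR pathway antagonism in NTP's ERR cell line; 18 h, 37 C exposure; ONE-Glo luminescence.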
Assay [19] in a line: qHTS assay to identify small molecule agonists of the estrogen related receptor (ERR) signaling pathway from Tox21 library (AID 1224849; calls by dose curve; note: nearly all actives have a fitted effect of over 15% in size). Particulars: ERR reporter cell line, ONE-Glo luciferase, 18 h; at 92.4 µM (top of the series) unless noted. The gist of the method:
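Reporter cells (ERR, NTP source) treated with Tox21 10K compounds 18 h, 37 C. Readout: ONE-Glo luminescence, 30 min RT.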

Assay [20] is described as follows: A CellTox Green Cytotoxicity Assay to monitor cytotoxicity in HEK293 cells - 40 hour (AID 1224871). Note: nearly all actives have a fitted effect of over 45% in size. The essentials: as §3
% is set by controls: 0 for no effect and ±100 for the full control effect.

Chain of Thyrotropin receptor (Homo sapiens) (P16473 whole entry, looked up): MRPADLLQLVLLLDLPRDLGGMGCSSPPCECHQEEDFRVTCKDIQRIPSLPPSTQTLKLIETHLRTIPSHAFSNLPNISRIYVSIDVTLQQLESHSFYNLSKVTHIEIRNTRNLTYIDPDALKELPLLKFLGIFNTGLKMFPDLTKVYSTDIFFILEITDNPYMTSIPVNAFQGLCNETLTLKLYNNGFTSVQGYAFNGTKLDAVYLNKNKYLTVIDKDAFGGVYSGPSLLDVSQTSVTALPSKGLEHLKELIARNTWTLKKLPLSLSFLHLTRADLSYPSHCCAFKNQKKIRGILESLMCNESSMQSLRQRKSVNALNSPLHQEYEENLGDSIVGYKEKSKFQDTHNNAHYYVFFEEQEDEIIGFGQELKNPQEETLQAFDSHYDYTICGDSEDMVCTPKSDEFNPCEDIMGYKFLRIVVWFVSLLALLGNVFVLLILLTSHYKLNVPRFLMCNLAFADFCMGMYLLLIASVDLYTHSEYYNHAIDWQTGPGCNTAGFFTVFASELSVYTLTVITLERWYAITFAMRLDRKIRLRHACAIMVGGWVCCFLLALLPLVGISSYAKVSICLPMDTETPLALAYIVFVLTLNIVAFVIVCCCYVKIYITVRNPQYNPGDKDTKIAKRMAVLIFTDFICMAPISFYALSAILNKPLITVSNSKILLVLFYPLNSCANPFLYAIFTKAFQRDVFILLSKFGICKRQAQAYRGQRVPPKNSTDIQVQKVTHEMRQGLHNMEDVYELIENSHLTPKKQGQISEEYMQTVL

`C=CC(C)(O)CC/C=C(/C)CCC=C(C)C` (stereo not drawn): the Potency result in [1], in assay [2], in assay [4], in [6], in [7] and in assay [8] was “inactive” in each case. The Potency entry in assay [9], in [12], in assay [13], in [14], in [15] and in [16] was “inactive” in each case. Also, the outcome in [3], in [5] and in [10] was inactive. Moreover, the max response in assay [11] was 0.65%.

As to `Cc1cc(C)n(CO)n1`, the Potency result in [17], in assay [4], in assay [6], in [7], in [8] and in [9] was “inactive” each time. Further, the Potency entry in [12], in assay [13], in assay [14], in assay [15] and in assay [16] was “inactive” in each case. Besides, the result in assay [3], in [5] and in assay [10] was inactive. The max response in assay [11] was 1.2%.

For the compound `O=Cc1ccc(Cl)c([N+](=O)[O-])c1`, the Potency entry in [17], in assay [4], in [7], in assay [8], in assay [20] and in [9] was “inactive” throughout. The Potency result in assay [12], in [13], in assay [14] and in [15] was “inactive” throughout. Besides, the call in [3], in assay [5] and in assay [10] was inactive. Further, the Potency in [18] is 54.5 µM (active). In addition, the activity change, positive = activation in assay [19] was -38.6%.

Regarding `Nc1cccc2c(=O)[nH][nH]c(=O)c12`, the Potency entry in assay [17], in assay [4], in assay [6], in assay [7], in assay [8] and in assay [20] was “inactive” each time. Also, the Potency entry in [9], in assay [12], in [13], in assay [14], in assay [15] and in [16] was “inactive” in each case. The call in assay [3], in assay [5] and in [10] was inactive. For the same compound, the Potency in assay [18] was 48.8 µM (active). For the same compound, in assay [19], the activity change, positive = activation was -53.6%.

With `Cc1c(-c2cccnc2)c2ccccc2n1CCCCC(=O)O`, the Potency entry in [1], in [2], in assay [4], in [18], in assay [6] and in assay [7] was “inactive” in each case. The Potency result in [20], in assay [9], in assay [12], in assay [13], in assay [14] and in [15] was “inactive” each time. The Potency result in [16] is “inactive”. The call in assay [3], in [5] and in assay [10] was inactive. The activity change, positive = activation in assay [19] was -5.77%. Besides, the max response in assay [11] was 2.18%.

Consider `CC(=O)S[C@H](C(=O)N[C@H]1Cc2ccccc2[C@H]2CCC[C@@H](C(=O)O)N2C1=O)C(C)C`, for which the Potency entry in assay [17], in assay [4], in [18], in [6], in assay [8] and in [20] was “inactive” each time. Moreover, the Potency result in assay [9], in assay [12], in assay [13], in [14], in assay [15] and in [16] was “inactive” each time. In addition, the compound was classed as inactive in assay [3], in [5] and in assay [10]. In addition, the activity change, positive = activation in assay [19] is 1.31%. In assay [11], the max response is 16.8%.

`CC(C)(C)N`: the Potency entry in assay [17], in assay [4], in assay [6], in [7], in assay [8] and in assay [20] was “inactive” throughout. In addition, the Potency result in [9], in assay [12], in assay [13], in assay [14], in assay [15] and in assay [16] was “inactive” in each case. Also, the compound was called inactive in assay [3] and in [10]. For the same compound, the max response in assay [11] is 1.55%.
